Hits are enriched below; roughly 2.7% of the tested compounds scored in any of these assays.
F508del corr – correctors of CFTR F508del function in bronchial epithelial cells; CFBE cells, YFP halide quenching; stimulated with forskolin plus potentiator P3; % fluorescence drop versus neutral controls; activity (quench increase), % at 7.58 µM; 350,000 compounds, 0.36% hits; AID 720511;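 active means mean added fluorescence quench of at least 8% versus neutral control, with both replicates also reaching 8%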;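 further: cells transiently co-express mutant CFTR-F508del with the halide-sensitive YFP; corrector assay measuring rescue of mutant channel to the surface after 24 h compound exposure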
SKN-1 block – C. elegans SKN-1 inhibition; 360,000 compounds, 0.49% hits; AID 624304; C. elegans VP596 Pgst-4::GFP/RFP ratio, acrylamide-induced, 24 h; inhibition, % at 21.8 µM;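 active means interference check ratio from 0.5 to 1.5 plus GFP to RFP signal ratio inhibition reaching or exceeding a fixed threshold, cut at about 30% in these data, passing the limit was not always enough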
CendR NRP1 mod – alters CendR peptide binding to human NRP-1. 360,000 compounds, 0.85% hits. inhibition, % at 25 µM. FAM-RPARPAR peptide binding to NRP-1, fluorescence polarization. O14786;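 active means inhibition or corrected inhibition above about 18%, plus a signal ratio from 0.5 to 1.5, limit read from the data, passing the limit was not always enough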
MPTP block – permeability transition pore inhibition; inhibition, % at 10 µM; 360,000 compounds, 1.4% hits; isolated mouse mitochondria, Ca2+ swelling absorbance, 30 min;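 active means inhibition of 50% or more, scaled per plate between neutral and stimulator controls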;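 further: 0% = DMSO wells given calcium and 100% = 1 mM EGTA wells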
ATG4B inhibitor – inhibitors of human ATG4B cysteine protease; Q9Y4P1; ATG4B cleavage of LC3-PLA2, NBD-HPC fluorescence, 1 h; inhibition, % at 8.33 µM; 340,000 compounds, 0.51% hits; in the data active means inhibition above about 40%
Target sequence (Q9Y4P1 whole entry, looked up): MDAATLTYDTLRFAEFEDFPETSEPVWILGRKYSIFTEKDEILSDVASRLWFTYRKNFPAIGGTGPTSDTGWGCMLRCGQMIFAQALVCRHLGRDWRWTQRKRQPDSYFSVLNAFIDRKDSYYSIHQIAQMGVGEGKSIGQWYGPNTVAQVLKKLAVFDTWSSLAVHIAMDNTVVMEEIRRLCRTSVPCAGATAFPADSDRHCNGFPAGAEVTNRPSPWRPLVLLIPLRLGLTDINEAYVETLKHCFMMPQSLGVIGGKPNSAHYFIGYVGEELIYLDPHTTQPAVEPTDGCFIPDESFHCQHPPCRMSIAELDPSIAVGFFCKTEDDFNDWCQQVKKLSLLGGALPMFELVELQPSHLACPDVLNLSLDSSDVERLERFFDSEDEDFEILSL
ATG4B confirm – ATG4B (human) inhibition, single-dose confirmed. 320 compounds, 92% hits. shares compounds with ATG4B inhibitor. ATG4B protease fluorescent substrate cleavage assay. inhibition, % at 8.33 µM; in the data active means inhibition above about 39%
PLA2 counter – inhibits human PLA2, flagging false ATG4B inhibitors. inhibition, % at 8.33 µM. 1,600 compounds, 66% hits. shares compounds with ATG4B inhibitor. purified PLA2, NBD-C6-HPC fluorescence, 45 min; in the data active means inhibition above about 50%
Target sequence (P04054 whole entry, looked up): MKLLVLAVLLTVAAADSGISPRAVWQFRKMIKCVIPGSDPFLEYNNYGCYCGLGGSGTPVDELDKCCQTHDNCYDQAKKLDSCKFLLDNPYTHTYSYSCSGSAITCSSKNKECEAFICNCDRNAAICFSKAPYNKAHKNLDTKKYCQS
* marks the source's active call; other numbers are inactive results; . = no result shown.

SMILES	F508del corr	SKN-1 block	CendR NRP1 mod	MPTP block	ATG4B inhibitor	PLA2 counter	others
CC(C)c1nc2oc3c(NCC4CCCO4)ncnc3c2c2c1COC(C)(C)C2 (stereo not given)	.	14.4	-13.4	0.6	-2.8	.
COc1ccc2c(c1)[C@@H]1[C@H](CO2)[C@H](c2ccccc2)[C@]2(C)C(=O)Nc3ccc(C)cc3C(=O)N12	.	-11.5	-2.3	-2.2	46.4*	70.7*
COC(=O)C[C@@H]1CC[C@H](NC(=O)Nc2ccc(C(F)(F)F)cc2)[C@H](CO)O1	0.0	.	.	.	.	.
COc1ccccc1Nc1nn2c(=O)c3ccc(C(=O)N4CCCC(C)C4)cc3nc2s1 (stereo not given)	2.5	-0.2	-0.9	2.9	46.3*	63.0*
CC1(C)Cc2c(sc(NC(=S)NC(=O)c3ccccc3)c2C(=O)O)CO1	-0.5	-7.4	-6.6	1.4	40.9*	31.8	ATG4B confirm=73.6*
Cc1ccc(C(=O)NCCN(C)C)c(C)c1	.	7.4	-4.4	-1.0	-12.1	.
CC(C)(C)Nc1nc(Nc2ccc([N+](=O)[O-])cc2)nc(NC(C)(C)C)n1	-1.1	9.4	8.6	3.7	7.1	.
C[C@@H]1CN([C@@H](C)CO)C(=O)c2cccc(NS(=O)(=O)c3ccccc3)c2O[C@@H]1CN(C)Cc1ccc2c(c1)OCO2	1.1	.	.	.	.	.
CCN(CCCn1c(SCC#N)nc2ccccc2c1=O)c1ccccc1	.	19.5	-17.5	8.8	43.5*	44.9
COc1ccc2c(c1OC)C(=O)OC2Nc1nc(-c2cccc([N+](=O)[O-])c2)cs1 (stereo not given)	0.0	11.3	-7.4	2.9	52.0*	70.8*
CC(C)NC(=O)Nc1ccc2c(c1)C(=O)N([C@@H](C)CO)C[C@H](C)[C@@H](CN(C)S(C)(=O)=O)OCCCC[C@H](C)O2	-1.3	.	.	.	.	.
Cc1ccccc1CN(c1ccc(C(=O)N/N=C/c2ccc(OCC(N)=O)cc2)cc1)S(C)(=O)=O	.	-19.9	-7.6	-3.8	45.5*	47.0
C[C@@H]1CN([C@H](C)CO)C(=O)c2cccc(NS(=O)(=O)c3ccccc3)c2O[C@H]1CN(C)Cc1ccncc1	2.0	.	.	.	.	.
Cc1cc(C)c(Nc2cc(S(=O)(=O)O)c(N)c3c2C(=O)c2ccccc2C3=O)c(C)c1	.	1.1	33.0	20.2	49.1*	71.6*
CCNc1ccc(Br)cc(C(=O)/C=C/c2ccccc2Cl)c1=O	.	-15.7	-155.9	4.7	51.4*	-6.7
CCOc1cc(/C=C(\CC(=O)O)c2nc3ccccc3s2)ccc1OC	-0.9	-3.3	-5.1	-0.1	-3.2	.
O=C(O)C[C@@H]1C[C@@H]2c3cc(NC(=O)C4CCOCC4)ccc3O[C@@H]2[C@H](CO)O1	2.9	.	.	.	.	.
CC1CCN(C(=O)c2ccc3c(c2)NC(=O)/C(=C/c2ccccc2)S3)CC1	-1.4	10.8	-6.5	1.5	55.5*	76.0*
O=C(Nc1nnc(Cc2c[nH]c3ccccc23)s1)c1ccc(Cl)cc1Cl	.	-6.3	-24.8	-0.5	52.1*	50.6*
C[C@@H]1CN([C@H](C)CO)C(=O)Cc2cc(NC(=O)Cc3cn(C)c4ccccc34)ccc2O[C@@H]1CN(C)C(=O)NC1CCCCC1	0.2	.	.	.	.	.
C[C@@]12C(=O)N(CC3CCCO3)CC(=O)N1[C@@H]1c3ccccc3OC[C@@H]1[C@@H]2c1ccccc1 (stereo not given in full)	3.4	1.1	3.7	0.5	.	.
COc1ccc(NC(=O)c2ccco2)cc1NC(=O)c1c(OC)cccc1OC	0.2	7.3	7.5	-0.8	46.4*	51.9*
CCCCN1C(=O)C2Cc3c([nH]c4ccccc34)CN2C1=S (stereo not given)	1.3	5.1	-60.2	8.1	45.1*	79.9*
CC1CCCN(C(=O)c2ccc(COc3ccccc3Br)cc2)C1 (stereo not given)	.	20.0	9.8	-0.3	61.0*	68.6*
COc1ccc2cc(CN(Cc3cccs3)Cc3nnnn3Cc3ccccc3)c(=O)[nH]c2c1	.	-2.1	1.0	8.4	51.1*	53.7*
SMILES	F508del corr	SKN-1 block	CendR NRP1 mod	MPTP block	ATG4B inhibitor	PLA2 counter	others
Cc1nn(CCC(=O)NNC(=S)Nc2ccc(Cl)cc2)c(C)c1[N+](=O)[O-]	.	3.4	3.5	23.4	-4.7	.
COc1ccccc1C#Cc1ccc2c(c1)O[C@@H](CN(C)Cc1ccncc1)[C@H](C)CN([C@@H](C)CO)S2(=O)=O	2.5	.	.	.	.	.
Oc1c(Br)cc(Br)cc1C=NCc1ccccc1	.	-7.3	-90.5	0.8	73.5*	71.5*
C[C@H](CO)N1C[C@H](C)[C@H](CN(C)CC2CC2)Oc2ccc(NS(=O)(=O)c3ccc(F)cc3)cc2CC1=O	1.0	.	.	.	.	.
Nc1ccc2nc(SCc3ccc([N+](=O)[O-])cc3)sc2c1	0.1	-3.8	-14.7	0.2	-3.8	.
Cc1cccc(OCC(=O)Nc2ccccc2N2CCCC2)c1C	-2.7	18.3	4.1	0.2	10.7	.
COc1cccc(NC(=O)NC2CCCc3ccccc32)c1 (stereo not given)	-7.1	9.5	7.8	13.5	61.8*	62.3*
O=Cc1ccccc1OCCCOc1cccc2cccnc12	7.6	-4.5	-6.9	2.3	65.1*	75.0*
Cc1nc(NC(=O)c2ccccc2)sc1-c1csc(NCc2ccco2)n1	.	14.5	-66.3	0.5	41.0*	66.7*
Cc1ccc(NC(=O)COC(=O)c2c(C)nn(-c3ccccc3)c2C)cc1	-0.3	2.5	4.5	0.0	-34.7	.
C/C(CC(=O)Nc1ccccc1-c1ccccc1)=N\NC(=O)COc1ccc(C)cc1Br	.	11.9	-2.8	4.3	72.2*	78.5*
CC(=O)c1cccc(NC(=S)NNC(=O)c2ccc(C)c([N+](=O)[O-])c2)c1	-0.5	-6.3	12.0	-1.1	14.0	.
CCOc1ccc2nc3cc(N=Nc4ccc(N)nc4N)ccc3c(N)c2c1	.	14.3	50.1*	11.7	54.2*	68.8*
C[C@H]1CN([C@@H](C)CO)C(=O)c2cc(NC(=O)CCC(F)(F)F)ccc2O[C@@H]1CN(C)C(=O)Nc1ccc(C(F)(F)F)cc1	3.8	.	.	.	.	.
COc1ccc(C(=O)CCN2CCCC(C)C2)cc1 (stereo not given)	1.2	-8.4	-3.7	-0.2	-3.4	.
Cc1occc1-c1nnc(SCC(=O)NC(C)(C)C)n1CC(C)C	.	-2.3	15.9	-0.4	-9.6	.
O=C(CSc1nc2c(c(=O)n1-c1ccc(Br)cc1)SCC2)NCc1ccco1	2.8	5.9	-16.0	-1.1	13.7	.
Cc1ccccc1NC1=C/C(=N\S(=O)(=O)c2ccc(C(=O)O)cc2)c2ccccc2C1=O	-1.7	24.1	24.1*	7.3	59.3*	27.6	ATG4B confirm=37.3
CCN(Cc1ccccc1)c1ccc(N=Nc2nn(C)c(C)c2[N+](=O)[O-])cc1	.	8.1	12.3	9.7	52.7*	35.5
O=C(O)CN1C(=O)/C(=C\c2cc(Br)ccc2OCc2ccc(Cl)cc2)SC1=S	0.3	15.8	-57.4	1.4	51.9*	30.0	ATG4B confirm=53.5*
O=C(CCCn1c(=S)[nH]c2cc3c(cc2c1=O)OCO3)N1CCN(c2ccc(F)cc2)CC1	.	-9.3	10.1	3.6	55.8*	47.8	ATG4B confirm=59.5*
CCCCOc1ccc(OCCCN2CCOCC2)cc1	-2.1	-3.0	10.9	-2.4	5.8	.

Screens deposited in PubChem by several laboratories.
